Most compounds without a hit are left out; they make up all but 3.6% or so of the library.
HTT-AS promoter: activators of huntingtin-antisense promoter activity; HEK293 HTT-AS promoter firefly luciferase reporter, 24 h; response scale: percent change from vehicle, -100% = no light; Potency, µM (series often up to 57.5 µM), inactives show top-dose activity change, positive = activation, hits mostly activators; actives 0.24% (n = 48,000); AID 1508624; note: nearly all actives have a fitted effect of over 55% in size
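Firefly luciferase signal from promoter-reporter HEK293 cells was scaled between vehicle (0%) and zero RLU (-100%). Compounds were tested at final concentrations of up to 57.5 uM over 24 h at 37 degrees C. PTC124 at 50 uM final served as control inhibitor.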
HTT prom inh: HTT promoter inhibition; HEK293 HTT promoter firefly luciferase reporter, 24 h; Potency, µM (series often up to 57.5 µM), without a hit: at the top dose activity change, negative = inhibition, usual class: inhibitors; actives 0.93% (n = 48,000); note: nearly all actives have a fitted effect of over 50% in size
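Luminescence was read after Dual-Glo reagent and a 10 min room-temperature incubation. Values were normalized to vehicle (0% activity) and zero RLU (-100% activity). Reporter HEK293 cells had been exposed to compounds (up to 57.5 uM final) for 24 h.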
OvCa metastasis: blocks SKOV3ip1 adhesion and invasion in omental model. SKOV3ip1-GFP adhesion/invasion on 3D omental model, fluorescence. Potency, µM (titrated, usually from 45.8 µM), without a hit: at the highest dose activity change, negative = inhibition, most hits filed as inhibitors. actives 0.1% (n = 46,000). AID 1963576;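 note: plate controls were DMSO wells for no effect and tomatine positive control wells for full effect; nearly all actives have a fitted effect of over 65% in size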
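qHTS, 4-pt dose (0.36-46 umol/L); SKOV3ip1-GFP, 1,200 cells/well, no FBS; primary omental fibroblast/mesothelial co-culture 48 h pre-grown; 2 h RT + 16 h 37 C; PBS wash, 4% PFA; GFP count 488/509 nm.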
S16 F2sN tox: cytotoxicity in S16 Pmp22-F2sN Schwann cells. actives 0.48% (n = 43,000). Potency, µM (doses to about 57.5 µM), inactives show at the top dose activity change, negative = cytotoxicity, hits mostly cytotoxic. S16 Pmp22-F2sN Schwann cells viability, CellTiter-Glo, 24 h; note: % is set by controls: 0 for no effect and ±100 for the full control effect; nearly all actives have a fitted effect of over 65% in size
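Luminescence from CellTiter-Glo, read by CCD camera after a 15 min room-temperature incubation, served as the viability signal. Reporter Schwann cells (S16 Pmp22-F2sN) had been treated with pin-transferred compounds for 24 h at 37C.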
PMP22 txn: PMP22 gene transcription modulation | AID 1508649 | actives 2% (n = 43,000) | Potency, µM (titrated, usually from 57.5 µM), inactives show top-dose activity change, negative = inhibition, most hits filed as inhibitors | S16 Pmp22-F2sN Schwann cells (luciferase reporters placed in the Pmp22 gene), FLuc/NLuc coincidence luminescence, 24 h; active = clear falling dose curves in both reporters; inconclusive = both reporters move, but less clearly or upward; inactive = either reporter flat; the % is the NLuc reporter signal; note: % is set by controls: 0 for no effect and ±100 for the full control effect
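Transcriptional readout in edited S16(c9) cells: two luciferases reported from the Pmp22 locus, measured in turn after 24 h compound incubation.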
mTORC1 inh: mTORC1 pathway inhibition measured by phospho-rpS6; Tsc2-/- p53-/- MEF, phospho-rpS6 immunofluorescence/PI, 24 h; Potency, µM (highest dose often 38.3 µM), for inactives: at the top dose activity change, negative = inhibition, usual class: inhibitors; actives 0.78% (n = 44,000); AID 493208;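 note: plate controls were DMSO for no effect and rapamycin for full effect; nearly all actives have a fitted effect of over 50% in size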
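Compounds act on Tsc2-/-, p53-/- fibroblasts carrying an empty vector for 24 h before fixation and dual staining for phospho-S6 and DNA (propidium iodide). Values are percentages of cells above a rapamycin-defined pS6/PI threshold.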
Numbers without * were called inactive; i = inactive; ? = inconclusive; / = not tested or not shown; [ ] = another dose, or the depositor's remark. Unless noted, calls come from the whole dose curve; as a rule, active = well fitted curve in the direction sought with a large enough effect; inconclusive = small, poorly fitted or top-dose-only effect, or another doubt; inactive = no such curve, though single readings can be large; an effect the other way counts as inactive or inconclusive. Potency is the fitted concentration of half-maximal effect.

SMILES	HTT-AS promoter	HTT prom inh	OvCa metastasis	S16 F2sN tox	PMP22 txn	mTORC1 inh
Cc1ccc(CN2c3ccccc3-c3nc(SCC(=O)NCCc4ccccc4)ncc3S2(=O)=O)cc1	-3%	-18%	-10%	2%	3%	6%
NC(=O)c1c(OCc2c(F)cc(Br)cc2F)nsc1NC(=O)NCCCCN1CCCC1	-23%	-20%	5%	/	/	/
O=C(Nc1c(Cl)cncc1Cl)c1ccc(OC(F)F)c(OCC2CC2)c1	-16%	4%	38%	/	/	/
CC(C)(C)c1ccc(C(=O)NCC(c2cccs2)S(=O)(=O)c2ccc(F)cc2)cc1 (centres undefined)	-58%	20µM*	2%	?	?	-3%
CC[C@@]1([C@@H]2O[C@@H]([C@H]3O[C@@](O)(CO)[C@H](C)C[C@H]3C)C[C@H]2C)CC[C@H]([C@]2(C)CC[C@]3(C[C@H](O)[C@@H](C)[C@@H]([C@@H](C)[C@@H](OC)[C@H](C)C(=O)O)O3)O2)O1	-37%[25.1 µM]	?	?	/	/	/
Cc1ccc(C(=O)Nc2ccccc2)cc1S(=O)(=O)Nc1ccc(Br)cc1	-37%	?	4%	0%	-1%	8%
CCc1ccc2nc(N3CCN(C(=O)c4ccco4)CC3)sc2c1	?	3%	-2%	0%	?	-4%
CCOc1ccccc1CNCc1cccn1-c1nnc(N2CCN(c3ccccc3)CC2)s1	-46%	25µM*	?	?	?	?
CC1(C)CCC[C@@]2(C)[C@@H]1CC[C@@]1(C)OC(=O)C[C@H]21	-6%	-10%	-8%	/	/	/
COc1ccccc1NC(=O)CSc1nnc2c3ccccc3n(C(C)C)c2n1	-30%	?	-8%	?	?	15µM*
Cc1c(NC(=O)OC[C@@H]2COCCN2)cn2ncnc(Nc3ccc4c(cnn4Cc4cccc(F)c4)c3)c12	-35%	-24%	-15%	/	/	/
CC(=O)c1ccc(N2CCN(c3ncnc4onc(C)c34)CC2)cc1	-58%	4.5µM*	i	?	?	0%
NC(=O)c1nn2c(C(F)(F)F)cc(-c3ccc(Br)cc3)nc2c1Cl	-29%	-32%	-3%	28µM*	-19%	-2%
CC(=O)N1CCN(c2ccc(OCc3nn(C)c(C)c3-c3cccc4c(CCCOc5cc(C)c(Cl)c(C)c5)c(C(=O)O)n(Cc5cccnc5)c34)cc2)CC1	-22%	0%	19%	/	/	/
CC(C)c1ccc(NC(=O)CSC2=Nc3ccccc3C3=NC(CCC(=O)NCc4ccc(F)cc4)C(=O)N23)cc1 (centres undefined)	-38%	?	2%	28µM*	?	?
O=C(COc1ccc(Br)cc1Cl)Nc1ncn[nH]1	8.9µM*	72%	13%	-2%	2%	-4%
CCCCOC(=O)c1ccc(NC(=O)c2ccc3c(c2)CCCN3S(C)(=O)=O)cc1	-29%	5µM*	-21%	-19%	13%	?
CCOC(=O)c1[nH]c(C)c(C(=O)NCCc2ccccc2)c1C	7.9µM*	38%	1%	-19%	-22%	-4%
CCc1ccc(NC(=O)CSc2nc3nccnc3c(=O)n2CCc2c[nH]c3ccccc23)cc1	-22%	-9%	9%	5%	?	0%
COc1cc2c(cc1OC)C(COc1ccc3c(C)cc(=O)oc3c1)N(C(=O)c1ccc(C)c(C)c1)CC2 (centres undefined)	17%	-8%	-2%	-10%	?	?
Cc1cc(SCc2sc(-c3ccc(C(F)(F)F)cc3)nc2C)ccc1OCC(=O)O	21%	14%	21%	/	/	/
CCCc1ccc(C2Sc3ccccc3NC3=C2C(=O)c2ccccc23)cc1 (centres undefined)	-53%	32µM*	?	?	?	?
Cc1ccc(CNC(=O)C(C)n2nc(C)c3sc4ccccc4c3c2=O)cc1 (centres undefined)	-24%	-13%	8%	-21%	-6%	3%
Cc1ccc(C(=O)Nc2cccc3cccnc23)cc1Cl	8.9µM*	58%	11%	4%	17%	-1%
